# Structures can show the parent of a compound that is named as a salt.
# Test system: A431
# Test: LBPA endosome anti-LBPA integrated intensity (sum per cell), Z-score; higher = more LBPA staining
# Settings: compound concentration in added solution (µM; 5 µl added to 20 µl cells): 10; 18 h
# Outline: (§1)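 The data are Z-scores, normalised in AcuityXpress, of integrated LBPA or filipin intensity in each cell, either whole-cell or restricted to LBPA endosomes. HeLa MZ or A431 cells, 3,500 per well in 20 µl, were seeded onto 5 µl of 10 µM compound solution in duplicate 384-well plates and incubated 18 h. Fixed cells were stained and imaged, with intensities extracted by MetaXpress segmentation.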
row,SMILES,LBPA endosome anti-LBPA integrated intensity (z-score)
1,NCC1(CC(=O)O)CCCCC1 [Gabapentin],-0.54
2,CC(=O)NC1CCSC1=O (racemic) [N-Acetyl-DL-homocysteine Thiolactone],-0.475
3,NCCCNCCSP(=O)(O)O [Amifostine],-0.621
4,CCN(CC)C(C)C(=O)c1ccccc1 (stereo not given) [Amfepramone hydrochloride],-0.552
5,CCCC(C)C1(CC)C(=O)NC(=O)NC1=O (stereo not given) [Pentobarbital],-0.683
6,O=[N+]([O-])O[C@H]1CO[C@H]2[C@@H]1OC[C@H]2O[N+](=O)[O-] [Isosorbide dinitrate],-0.547
7,O[C@@H]1CCCC[C@H]1N1CCC(c2ccccc2)CC1 [L(-)-vesamicol hydrochloride],-0.173
8,O=c1[nH]c2ccccc2n1CCCN1CCC(n2c(=O)[nH]c3cc(Cl)ccc32)CC1 [Domperidone],2.25
9,O=P1(NCCCl)OCCCN1CCCl (stereo not given) [Ifosfamide],-0.43
10,Cc1cccc(C)c1NC1=NCCCS1 [Xylazine],-0.493
11,O=c1[nH]oc2c1CCNC2 [THIP Hydrochloride],-0.526
12,CC[N+]1(C)CCCC(OC(=O)C(O)(c2ccccc2)c2ccccc2)C1 (stereo not given) [Pipenzolate bromide],-0.28
13,N[C@@H]1C[C@H]1c1ccccc1 [Tranylcypromine hydrochloride],-0.505
14,CN(C)C(=O)Oc1cc(OC(=O)N(C)C)cc(C(O)CNC(C)(C)C)c1 (stereo not given) [Bambuterol hydrochloride],-0.585
15,C[C@H](N)[C@H](O)c1ccc(O)c(O)c1 [Levonordefrin],-0.29
16,CO[C@]12C[C@@H](COC(=O)c3cncc(Br)c3)CN(C)[C@@H]1Cc1cn(C)c3cccc2c13 [Nicergoline],3.54
17,C#C[C@]1(O)CC[C@H]2[C@@H]3CCC4=CC(=O)CCC4=C3C=C[C@@]21CC [Gestrinone],-0.489
18,CC(C)(C)NCC(O)c1ccccc1Cl (stereo not given) [Tulobuterol],-0.101

row,SMILES,LBPA endosome anti-LBPA integrated intensity (z-score)
1,COc1cc2c(cc1OC)C(C)NCC2 (stereo not given),-0.47
2,CC(C)C[C@H]1C(=O)N2CCC[C@H]2[C@]2(O)O[C@](NC(=O)[C@@H]3C=C4c5cccc6[nH]c(Br)c(c56)C[C@H]4N(C)C3)(C(C)C)C(=O)N12 [Bromocryptine mesylate],0.99
3,O=C(CCCN1CCC2(CC1)C(=O)NCN2c1ccccc1)c1ccc(F)cc1 [Spiperone],1.39
4,CN1C[C@H](CNC(=O)OCc2ccccc2)C[C@@H]2c3cccc4c3c(cn4C)C[C@H]21 [Metergoline],3.11
5,CCN[C@@H](C)Cc1cccc(C(F)(F)F)c1 [Dexfenfluramine hydrochloride],-0.18
6,CN1CCN(C(=O)OC2c3nccnc3C(=O)N2c2ccc(Cl)cn2)CC1 (stereo not given) [Zopiclone],-0.313
7,C[N+]12CCC(CC1)C(OC(=O)C(O)(c1ccccc1)c1ccccc1)C2 (stereo not given) [Clidinium bromide],-0.478
8,C[C@]12CCC(=O)C(O)=C1CC[C@@H]1[C@@H]2CC[C@]2(C)C(=O)CC[C@@H]12 [Formestane],1.1
9,C[C@]12CCC(=O)C=C1CC[C@@H]1[C@@H]2C(=O)C[C@]2(C)C(=O)CC[C@@H]12 [Adrenosterone],0.667
10,CCC1(CC)C(=O)C=CNC1=O [Pyrithyldione],-0.626
11,CCn1cc(C(=O)O)c(=O)c2cc3c(cc21)OCO3 [Oxolinic acid],-0.55
12,C=C1CC[C@@]2(O)[C@H]3Cc4ccc(O)c5c4[C@@]2(CCN3CC2CC2)[C@H]1O5 [Nalmefene hydrochloride],-0.278
13,C[C@]12COC(=O)C[C@@H]1CC[C@@H]1[C@@H]2CC[C@@]2(C)[C@H]1CC[C@]2(C)O [Oxandrolone],-0.386
14,C[C@]12N[C@H](Cc3ccccc31)c1ccccc12 [Dizocilpine maleate],-0.337
15,S=C(NC1CCCCC1)N1CCC(c2cnc[nH]2)CC1 [Thioperamide maleate],2.17
16,CN1C(=O)CCS(=O)(=O)C1c1ccc(Cl)cc1 (stereo not given) [Chlormezanone],-0.579
17,CN[C@@H]1[C@@H](O)[C@@H](O[C@@H]2[C@@H](O)[C@H](O[C@H]3O[C@H](CN)CC[C@H]3N)[C@@H](N)C[C@H]2N)OC[C@]1(C)O.CN[C@@H]1[C@@H](O)[C@@H](O[C@@H]2[C@@H](O)[C@H](O[C@H]3O[C@H]([C@@H](C)N)CC[C@H]3N)[C@@H](N)C[C@H]2N)OC[C@]1(C)O.CN[C@@H]1[C@@H](O)[C@@H](O[C@@H]2[C@@H](O)[C@H](O[C@H]3O[C@H]([C@@H](C)NC)CC[C@H]3N)[C@@H](N)C[C@H]2N)OC[C@]1(C)O [Gentamicine sulfate],-0.58

# Test system: HeLa MZ
# Test: as above
# Settings: compound concentration in added solution (µM; 5 µl added to 20 µl cells): 10; 18 h
# Outline: as §1
row,SMILES,LBPA endosome anti-LBPA integrated intensity (z-score)
1,NCC1(CC(=O)O)CCCCC1 [Gabapentin],-0.377
2,CC(=O)NC1CCSC1=O (racemic) [N-Acetyl-DL-homocysteine Thiolactone],-0.898
3,NCCCNCCSP(=O)(O)O [Amifostine],-1
4,CCN(CC)C(C)C(=O)c1ccccc1 (stereo not given) [Amfepramone hydrochloride],0.252
5,CCCC(C)C1(CC)C(=O)NC(=O)NC1=O (stereo not given) [Pentobarbital],-1.58
6,O=[N+]([O-])O[C@H]1CO[C@H]2[C@@H]1OC[C@H]2O[N+](=O)[O-] [Isosorbide dinitrate],-1
7,O[C@@H]1CCCC[C@H]1N1CCC(c2ccccc2)CC1 [L(-)-vesamicol hydrochloride],1.21
8,O=c1[nH]c2ccccc2n1CCCN1CCC(n2c(=O)[nH]c3cc(Cl)ccc32)CC1 [Domperidone],1.92
9,O=P1(NCCCl)OCCCN1CCCl (stereo not given) [Ifosfamide],-0.294
10,Cc1cccc(C)c1NC1=NCCCS1 [Xylazine],0.606
11,O=c1[nH]oc2c1CCNC2 [THIP Hydrochloride],-1.24
12,CC[N+]1(C)CCCC(OC(=O)C(O)(c2ccccc2)c2ccccc2)C1 (stereo not given) [Pipenzolate bromide],0.585
13,N[C@@H]1C[C@H]1c1ccccc1 [Tranylcypromine hydrochloride],-0.919
14,CN(C)C(=O)Oc1cc(OC(=O)N(C)C)cc(C(O)CNC(C)(C)C)c1 (stereo not given) [Bambuterol hydrochloride],-0.352
15,C[C@H](N)[C@H](O)c1ccc(O)c(O)c1 [Levonordefrin],-0.019
16,CO[C@]12C[C@@H](COC(=O)c3cncc(Br)c3)CN(C)[C@@H]1Cc1cn(C)c3cccc2c13 [Nicergoline],1.32
17,C#C[C@]1(O)CC[C@H]2[C@@H]3CCC4=CC(=O)CCC4=C3C=C[C@@]21CC [Gestrinone],-0.347
18,CC(C)(C)NCC(O)c1ccccc1Cl (stereo not given) [Tulobuterol],1.38

row,SMILES,LBPA endosome anti-LBPA integrated intensity (z-score)
1,COc1cc2c(cc1OC)C(C)NCC2 (stereo not given),0.672
2,CC(C)C[C@H]1C(=O)N2CCC[C@H]2[C@]2(O)O[C@](NC(=O)[C@@H]3C=C4c5cccc6[nH]c(Br)c(c56)C[C@H]4N(C)C3)(C(C)C)C(=O)N12 [Bromocryptine mesylate],2.32
3,O=C(CCCN1CCC2(CC1)C(=O)NCN2c1ccccc1)c1ccc(F)cc1 [Spiperone],1.71
4,CN1C[C@H](CNC(=O)OCc2ccccc2)C[C@@H]2c3cccc4c3c(cn4C)C[C@H]21 [Metergoline],1.47
5,CCN[C@@H](C)Cc1cccc(C(F)(F)F)c1 [Dexfenfluramine hydrochloride],-0.965
6,CN1CCN(C(=O)OC2c3nccnc3C(=O)N2c2ccc(Cl)cn2)CC1 (stereo not given) [Zopiclone],-0.4
7,C[N+]12CCC(CC1)C(OC(=O)C(O)(c1ccccc1)c1ccccc1)C2 (stereo not given) [Clidinium bromide],-0.195
8,C[C@]12CCC(=O)C(O)=C1CC[C@@H]1[C@@H]2CC[C@]2(C)C(=O)CC[C@@H]12 [Formestane],1.9
9,C[C@]12CCC(=O)C=C1CC[C@@H]1[C@@H]2C(=O)C[C@]2(C)C(=O)CC[C@@H]12 [Adrenosterone],1.59
10,CCC1(CC)C(=O)C=CNC1=O [Pyrithyldione],-1.42
11,CCn1cc(C(=O)O)c(=O)c2cc3c(cc21)OCO3 [Oxolinic acid],-0.225
12,C=C1CC[C@@]2(O)[C@H]3Cc4ccc(O)c5c4[C@@]2(CCN3CC2CC2)[C@H]1O5 [Nalmefene hydrochloride],0.776
13,C[C@]12COC(=O)C[C@@H]1CC[C@@H]1[C@@H]2CC[C@@]2(C)[C@H]1CC[C@]2(C)O [Oxandrolone],-0.00131
14,C[C@]12N[C@H](Cc3ccccc31)c1ccccc12 [Dizocilpine maleate],0.113
15,S=C(NC1CCCCC1)N1CCC(c2cnc[nH]2)CC1 [Thioperamide maleate],2.24
16,CN1C(=O)CCS(=O)(=O)C1c1ccc(Cl)cc1 (stereo not given) [Chlormezanone],-0.715
17,CN[C@@H]1[C@@H](O)[C@@H](O[C@@H]2[C@@H](O)[C@H](O[C@H]3O[C@H](CN)CC[C@H]3N)[C@@H](N)C[C@H]2N)OC[C@]1(C)O.CN[C@@H]1[C@@H](O)[C@@H](O[C@@H]2[C@@H](O)[C@H](O[C@H]3O[C@H]([C@@H](C)N)CC[C@H]3N)[C@@H](N)C[C@H]2N)OC[C@]1(C)O.CN[C@@H]1[C@@H](O)[C@@H](O[C@@H]2[C@@H](O)[C@H](O[C@H]3O[C@H]([C@@H](C)NC)CC[C@H]3N)[C@@H](N)C[C@H]2N)OC[C@]1(C)O [Gentamicine sulfate],-1.17
